Results: the supplement of paper PMC10338343
± gives the standard deviation.

tested on: MILI (PIWIL2) piRISC loaded with piRNA #1 (26 nt); assay: pre-steady-state target cleavage rate (min^-1); guide: piRNA #1 5'p-UGAGGUAGUAGGUUGUAUAGUAUCCA; MIWI and MILI are mouse PIWI proteins and EfPiwi is from a freshwater sponge; tags in brackets are library labels; higher = faster piRNA-guided slicing of the target; conditions: auxiliary factor: 500 nM mouse GTSF1
Method in brief: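 The pre-steady-state cleavage rate was calculated from a burst-and-steady-state fit. Data came from Cleave-'n-Seq, in which […] transcribed, DNA-blocked target RNA library was mixed with 1 nM active affinity-purified piRISC carrying one synthetic guide, with or without 500 nM GTSF1 partner protein, in HEPES–potassium acetate buffer at 33 °C for 0–8 or 0–960 min. Uncleaved targets were sequenced and normalised to depth and to weakly complementary targets, three trials were pooled, and k3 was capped at 0.0001 min^-1.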
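Note: 1 nM active piRISC with 0.1 nM target library at 33 °C single turnover.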

How did the “pre-steady-state target cleavage rate” value turn out when GGAGACCUUACUAUACAAGCUACAACCUCA was run?
The value was 0.239 ± 0.018.

How did the “pre-steady-state target cleavage rate” value turn out when GGAGACCUAACUUACAACCUACUACCUCA was run?
Its value is 0.0068 ± 0.0056.

Which “pre-steady-state target cleavage rate” value does the source give for GGAGACCAUACUUUACAACCUACUAGCUCA here?
The value was 0.0628 ± 0.015.

How did the “pre-steady-state target cleavage rate” value turn out when GGAGACCUUAGUUUACAACCUACUACCUCA was run?
The value was 0.0381 ± 0.012.

For GGAGACCUAUCUAUACAACCGUACUACCUCA, which “pre-steady-state target cleavage rate” value is on record?
Its value is 0.00775 ± 0.0032.

GGAGAGGAUAGUAUUCAACCUACUACCUCA was tested. Which “pre-steady-state target cleavage rate” value did it give?
Its value is 0.0731 ± 0.011.

How did the “pre-steady-state target cleavage rate” value turn out when GGAGACCUUACUAUACUACCUAGUACCUCA was run?
Its value is 0.035 ± 0.0072.

How did the “pre-steady-state target cleavage rate” value turn out when GGAGACCUAUGAUAACAACCUACUGACCUCA was run?
Its value is 0.00368 ± 0.0025.

Which “pre-steady-state target cleavage rate” value does the source give for GGAGACCUAUGAAUUCAACCUACUACCUCA here?
The value was 0.00274 ± 0.0019.

With GGAGACCUAUCUAUAGAACCUACUUCCUCA as the sequence, how does the “pre-steady-state target cleavage rate” value read?
Its value is 0.00536 ± 0.0024.

GGAGACCUUACUAUAGAACCUACUACGUCA was tested. Which “pre-steady-state target cleavage rate” value did it give?
Its value is 0.0503 ± 0.012.

For GGAGACCUAUGUAUACAACCUACUAACUCA, which “pre-steady-state target cleavage rate” value is on record?
Its value is 0.0355 ± 0.0081.

Which “pre-steady-state target cleavage rate” value does the source give for GGAGAGGAUUCUAUACUACCUACUACCUCA here?
Its value is 0.161 ± 0.0097.

For GGAGACCUAUGUAUACAACCUCCUACCUCA, which “pre-steady-state target cleavage rate” value is on record?
The value was 0.0161 ± 0.0038.

Which “pre-steady-state target cleavage rate” value does the source give for “GGAGACCUUACUAUACAACCUACUUGGAGA [g7:g22:cont:t1A]” here?
Its value is 0.00375 ± 0.0034.

Which “pre-steady-state target cleavage rate” value does the source give for GGAGACGAUAGUAUAGAACCUACUACCUCA here?
Its value is 0.158 ± 0.013.

Which “pre-steady-state target cleavage rate” value does the source give for GGAGACCUAACUAUAGCAACCUACUACCUCA here?
Its value is 0.0973 ± 0.023.

How did the “pre-steady-state target cleavage rate” value turn out when GGAGACCUAUCUAUACAACGUACUACGUCA was run?
The value was 0.00657 ± 0.0026.

How did the “pre-steady-state target cleavage rate” value turn out when GGAGACCUAUGAUUACAACCUACAACCUCA was run?
The value was 0.00538 ± 0.0023.

For GGAGACCUAUGAUUACAUCCUACUACGUCA, which “pre-steady-state target cleavage rate” value is on record?
Its value is 0.00263 ± 0.0026.

How did the “pre-steady-state target cleavage rate” value turn out when GGAGACCAUAGUAUACAACCUAGUACCUCA was run?
The value was 0.0677 ± 0.011.

With GGAGACCUAAGUAUACAACCUUCUACCUCA as the sequence, how does the “pre-steady-state target cleavage rate” value read?
The value was 0.00652 ± 0.0032.

For GGAGACCUAUGAUUACAACCUACUACCUA, which “pre-steady-state target cleavage rate” value is on record?
Its value is 0.00393 ± 0.0024.

For GGAGACGAUACUAAUCAACCUACUACCUCA, which “pre-steady-state target cleavage rate” value is on record?
Its value is 0.182 ± 0.015.

GGAGACCUUACAAUACAACCUACUACGUCA was tested. Which “pre-steady-state target cleavage rate” value did it give?
The value was 0.0615 ± 0.009.

GGAGACCAUACUAUACUACCUACUAGCUCA was tested. Which “pre-steady-state target cleavage rate” value did it give?
The value was 0.0939 ± 0.017.

GGAGUGGAUACUAUAGUACCUACUACCUCA was tested. Which “pre-steady-state target cleavage rate” value did it give?
Its value is 0.161 ± 0.012.

For GGAGACCUAACUAUACAAGCUACUACGUCA, which “pre-steady-state target cleavage rate” value is on record?
The value was 0.152 ± 0.033.

GGAGACCUAUGAUUACAACCUACUACCUAA was tested. Which “pre-steady-state target cleavage rate” value did it give?
The value was 0.00444 ± 0.003.

For GGAGACCUAACUAUACUACCUAGUACCUCA, which “pre-steady-state target cleavage rate” value is on record?
Its value is 0.0154 ± 0.0058.

GGAGACCUAUGAUAUGUUGCUACUACCUCCA was tested. Which “pre-steady-state target cleavage rate” value did it give?
The value was less than 0.0001.

How did the “pre-steady-state target cleavage rate” value turn out when GGAGACCUAUGAAUACAUCCUUCUACCUCA was run?
The value was 0.00365 ± 0.0022.

For GGAGACCAUACUAUACAACCUAACUACCUCA, which “pre-steady-state target cleavage rate” value is on record?
The value was 0.0248 ± 0.0049.

How did the “pre-steady-state target cleavage rate” value turn out when GGAGACCUAACUAUACAACCUAGUACCUCA was run?
Its value is 0.016 ± 0.0088.

How did the “pre-steady-state target cleavage rate” value turn out when GGAGACCUAUGAUUACAAGGUACUACCUCA was run?
The value was 0.0041 ± 0.0031.

With GGAGACCUAUGAUAUGAACGAACUACCUCA as the sequence, how does the “pre-steady-state target cleavage rate” value read?
The value was less than 0.0001.

GGAGACCUAUCUAUAGAACGUACUACCUCA was tested. Which “pre-steady-state target cleavage rate” value did it give?
The value was 0.00596 ± 0.0017.

How did the “pre-steady-state target cleavage rate” value turn out when GGAGACCUUACUAUACAACCUACUACCUA was run?
The value was 0.152 ± 0.018.

GGAGACGAUACUAUACAAACCUACUACCUCA was tested. Which “pre-steady-state target cleavage rate” value did it give?
The value was 0.00373 ± 0.0026.

With GGAGACCUAUGUAUACAACCUACUACCUGCA as the sequence, how does the “pre-steady-state target cleavage rate” value read?
Its value is 0.0635 ± 0.011.
